Among all 330,000 compounds or so, about 1,900 (0.58%) were called active. Not shown: some 4% with an inconclusive outcome. Not all results are given here. Measured potencies and affinities stand elsewhere. Unmarked numbers belong to inactive results. No stated cut-off is given here; in the data, inconclusive means inhibition above about 70% without an active follow-up result; inactive means below that.

The assay can be described thus: M. tuberculosis growth inhibition, HTS (AID 449762).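 Further: bacterial growth assessed after seven days of incubation.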 Particulars: M. tuberculosis H37Rv growth inhibition, 7H9 media; at 25 µM; active compounds read high.
With `COc1ccc(CC(=O)Nc2ccccc2N2CCCC2)cc1`, the inhibition is 0.8%.
Under `Cc1ccc(C2CC(=O)C=C(O)C2)cc1` (configuration not stated) stands 9.89%; under `COc1ccc(CNC(=O)NCCc2c[nH]c3ccccc23)cc1`, 9.15%; under `CSc1ccccc1NC(=O)COc1nsnc1N1CCOCC1`, 2.19%.
The value for `Cc1cccc(NC(=O)CSc2nc(N)c(NC(=O)c3ccccc3F)c(=O)[nH]2)c1` was -17.1%.
Under `COC(=O)c1ccc2[nH]c(C(C)(C)O)c(C)c2c1` stands -3.19%; under `COc1ccc(C2=NN3C(C2)c2ccccc2OC3c2cccs2)cc1` (configuration not stated), -3.24%; under `c1ccc(C2Oc3ccccc3C3CC(c4cccs4)=NN32)cc1` (configuration not stated), -7.12%.
Regarding `COC(=O)COc1cc(=O)oc2ccc(NS(=O)(=O)c3ccccc3)cc12`, the inhibition is 11.6%.
With `Cn1cc(C(=O)c2cccc(Cl)c2Cl)cc1C#N`, the inhibition is -7.62%.
The value for `Cc1ccc([N+](=O)[O-])cc1N(CC(=O)NC1CCCC1)S(C)(=O)=O` was -1.93%; that for `COc1ccc(C)cc1NS(=O)(=O)c1ccc(NC(=O)CN(c2cc([N+](=O)[O-])ccc2C)S(C)(=O)=O)cc1` was 0.68%; that for `CCN1CCN(C(c2cc(OC)c(OC)c(OC)c2)c2nnnn2C(C)C)CC1` (configuration not stated) was -6.3%.
On to `CCN1C(=NCCc2ccc([N+](=O)[O-])cc2)N[C@@H](c2ccccc2)[C@H](C(=O)OC)[C@H]1C`, for which the inhibition was -8.81%.
Under `CCN1C(=NCCc2cccnc2)N[C@@H](c2ccccc2)[C@H](C(=O)OC)[C@H]1C` stands -0.82%.
Under `COc1ccc(Nc2oc(-c3ccccc3)nc2C#N)cc1` stands -0.48%.
Under `COC(=O)c1ccc(N2CCN(c3ccccc3)CC2)nc1` stands -3.88%; under `FC(F)(F)c1ccc(-n2cnc3ccccc32)nc1`, -0.78%.
For `Cc1c(Nc2nc(-c3ccccc3)cs2)c(=O)n(-c2ccccc2)n1C`, the inhibition was 0.86%.
As to `CCOC(=O)c1c(NC(=O)c2cc3n(n2)C(C(F)(F)F)CC(c2ccccc2)N3)sc(C)c1C` (configuration not stated), the inhibition is -4.24%.
Under `O=C(C(c1ccccc1)c1ccccc1)N1CCN(CCN2C(=O)c3cccc4cccc(c34)C2=O)CC1` stands -9.17%.
For `CC(C)(C)C(=O)N1CCN(CCN2C(=O)c3cccc4cccc(c34)C2=O)CC1`, the inhibition was -4.28%.
The value for `O=C(OCC#CCSc1nnc(-c2cccc3ccccc23)o1)c1ccc2ccccc2c1` was 8.92%; that for `O=C(OCC#CCSc1nnc(-c2cccc3ccccc23)o1)c1cc2ccccc2o1` was 36.1%.
Under `CN1CCN(S(=O)(=O)c2ccc(SCCOc3ccccc3)nc2)CC1` stands -0.98%; under `CN1CCN(S(=O)(=O)c2ccc(SCCOc3ccc(Cl)cc3)nc2)CC1`, -1.28%; under `Cc1c(S(=O)(=O)N2CCCCC2)c(=O)n(C)c(=O)n1C`, -9.81%.
With `CN1C(=O)N(C)C2(c3ccccc3)N(C(C)(C)C)C(=O)NC12c1ccccc1` (configuration not stated), the inhibition is -0.92%.
The value for `Cc1ccc2cc(C)c(N3CCN(c4ccc(F)cc4)CC3)nc2c1` was 0.67%; that for `Cc1ccc2cc(C)c(N3CCC(C)CC3)nc2c1` was -2.14%.
On to `CN(Cc1ccc(Cl)s1)C(=O)CSc1nnc(C2CC2)n1C1CC1`, for which the inhibition is 2.1%.
With `CN(Cc1ccc(Cl)s1)C(=O)CNC(=O)CNC(=O)c1ccc(Cl)cc1Cl`, the inhibition is 0.015%.
Under `O=C(COc1ccc(Cl)cc1Cl)Nc1ccc(-c2ccc(N3CCOCC3)nn2)cc1` stands 27.4%; under `Cc1ccc2c(c1)C1C[N+](C)(CC(=O)Nc3ccccc3Cl)CCC1N2C(=O)c1ccccc1Cl` (configuration not stated), 21.9%.
The value for `Cc1ccc2c(c1)C1C[N+](C)(CC(=O)c3ccccc3)CCC1N2C(=O)c1ccccc1Cl` (configuration not stated) was -0.23%; that for `CC(C)[C@H](NC(=O)c1ccccc1F)C(=O)Nc1nc2c(s1)CCCC2` was -0.81%.
On to `COc1cccc(-c2nc(CS(=O)(=O)CC(=O)Nc3ccccc3Br)c(C)o2)c1`, for which the inhibition is -5.15%.
The value for `Cc1cc(N2CCCCC2)n2ncc(-c3ccc(Cl)cc3)c2n1` was 94.8%; that for `Cc1cc(C)n2cc(-c3ccc(Cl)cc3)c(C(=O)O)c2n1` was 5.32%; that for `Cc1nn(C)c(C)c1C1C(C#N)=C(N)Oc2n[nH]c(C)c21` (configuration not stated) was 4.26%.
As for `CC(C)c1ccc(CNc2c([N+](=O)[O-])c(=O)oc3ccccc23)cc1`, the inhibition was 4.35%.
Under `Cc1cccc(NN=C2c3ccccc3-c3ccccc32)c1` stands 3.47%; under `O=C(O)c1cc(NN=C2c3ccccc3-c3ccccc32)ccc1Cl`, 14%; under `COc1ccc(-n2c(COc3ccc4c(c3)OCO4)nnc2SCC(=O)O)cc1`, 14.8%.
The value for `Cc1cc2occ(CC(=O)NC3(C)CCS(=O)(=O)C3)c2cc1C` (configuration not stated) was -9.66%; that for `CN(C)c1ccc(CNc2ccc3c(c2)ncn3C(C)(C)C)cc1` was 8.27%.
As to `CCOc1ccc(CNc2ccc3c(c2)ncn3C(C)(C)C)cc1`, the inhibition was -2.96%.
The value for `CC(C)(C)n1nnnc1C(c1cccc(C(F)(F)F)c1)N1CCC(O)CC1` (configuration not stated) was 2.3%.
Under `Cc1ccc(-c2noc(C3CCCN(C(=O)c4ccc(Cl)cc4)C3)n2)o1` (configuration not stated) stands 0.38%.
Under `Cc1ccc(-c2noc(C3CCCN(C(=O)c4ccccc4)C3)n2)o1` (configuration not stated) stands 2.39%; under `COc1cccc(C(=O)NNC2=C(C(=O)C(F)(F)F)CCC2)c1`, 0.71%; under `O=C(Nc1cccc(S(=O)(=O)NC2=NCCCCC2)c1)c1cc(-c2ccccc2)nc2ccccc12`, 4.99%.
Take `CCn1c(SCC(=O)N2CCCCC2C)nnc1-c1ccco1` (configuration not stated): the inhibition is -6.38%.
Under `O=C(N/N=C/c1cc2ccccc2nc1Cl)[C@H]1C[C@@H]1c1ccccc1` stands 22.8%.
With `Cc1cccc2cc(/C=N/NC(=O)[C@H]3C[C@@H]3c3ccccc3)c(Cl)nc12`, the inhibition was 1.65%.
The value for `N#Cc1ccc(OCC(=O)Nc2cccc(S(=O)(=O)NC3=NCCCCC3)c2)cc1` was -7.44%.
The value for `Oc1ccc(Nc2nc(-c3ccccc3)nc3ccccc23)cc1` was 10.3%.

Source of the values: PubChem BioAssay AID449762 (Southern Research Specialized Biocontainment Screening …, 2010).
